Assay results as given in PubChem BioAssay.
A number with no mark means an inactive call. The rule behind the calls is not given here.

molecular target: Pantothenate synthetase (Mycobacterium tuberculosis (strain ATCC 25618 / H37Rv)) (UniProt P9WIL5); experiment: Recombinant Mtb pantothenate synthetase (PanC) inhibitors, coupled enzyme, confirmatory (AID 375); details: coupled enzyme assay; at 10 µM, active compounds read high;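 note: 0% = full reaction with vehicle and 100% = no enzyme background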
Sequence (P9WIL5 whole entry, looked up): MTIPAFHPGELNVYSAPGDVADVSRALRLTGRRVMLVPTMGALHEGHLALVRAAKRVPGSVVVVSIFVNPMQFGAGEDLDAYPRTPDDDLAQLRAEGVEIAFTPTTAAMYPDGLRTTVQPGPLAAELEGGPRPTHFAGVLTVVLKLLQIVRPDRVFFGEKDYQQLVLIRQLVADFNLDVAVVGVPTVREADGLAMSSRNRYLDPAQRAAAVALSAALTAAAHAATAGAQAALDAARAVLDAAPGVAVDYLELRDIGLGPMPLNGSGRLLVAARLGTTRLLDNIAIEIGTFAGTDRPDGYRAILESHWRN

COCCSc1nnc(NC(=O)CSCc2ccccc2)s1 and CSc1ccc(Cn2nnc(C(=O)NCc3ccccc3)c2N)cc1 are the same in inhibition: 0% for the first, 0% for the second.

First: COCCOC(=O)c1[nH]c2c(c1C)C(=O)CC(c1ccco1)C2 (stereo not given)
Second: CCCOC(=O)C1[C@H]2C(=O)N(CCCOC)C[C@]23C=C[C@H]1O3 (stereo not given in full)
The inhibition of the first is higher: 3% for the first, 0% for the second.

First: C=CCn1c(=O)[nH]c2cc(C(=O)N3CCN(c4ccc(C(C)=O)cc4)CC3)ccc2c1=O
Second: CN(C)S(=O)(=O)c1ccc(C(=O)N2CCC(c3nc4ccccc4o3)CC2)cc1
The inhibition of the first is lower: 1% for the first, 5% for the second.

COc1ccc(C(C(C(=O)c2cccs2)N2CCOCC2)N2CCOCC2)cc1OC (stereo not given) and COc1ccc(C(=O)CN2C3=NCCCN3c3ccccc32)cc1OC are the same in inhibition: 0% for the first, 0% for the second.

Going from CS(=O)(=O)N1CCc2cc(S(=O)(=O)Nc3ccc4oc5c(c4c3)CCCC5)ccc21 to CC(C)CNS(=O)(=O)c1ccc(OCC(=O)Nc2ccc3c(c2)OCO3)c(Cl)c1, the inhibition rises from 3% to 6%.

Going from Cc1ccc(-c2cn3nc(C)c(C)nc3n2)cc1 to Cc1ccc(CNC(=O)C2CCN(S(=O)(=O)c3c(C)noc3C)CC2)cc1, the inhibition rises from 1% to 3%.

COc1cccc(NC(=O)COc2ccccc2C(N)=O)c1 and COC(=O)c1cccc(NC(=O)Cc2coc3cc(OC)ccc23)c1 are the same in inhibition: 0% for the first, 0% for the second.

Compared with CCOC(=O)Cn1c(CCC(=O)O)ccc1-c1ccc(F)cc1, Cc1cc(=O)oc2ccc(OCC(=O)N(Cc3ccc(F)cc3)Cc3ccco3)cc12 is lower in inhibition: 3% for the first, 0% for the second.

CC(C)CCNC(=O)C(c1ccco1)N(CC1CCCO1)C(=O)Cn1nnc2ccccc21 (stereo not given) and CCC(C)(C)NC(=O)C(c1ccco1)N(C(=O)Cn1nnc2ccccc21)c1ccc2c(c1)OCO2 (stereo not given) are the same in inhibition: 0% for the first, 0% for the second.

Cc1[nH]c2c(C)cccc2c(=O)c1Br and CCc1cccc2c(=O)c(C(=O)N3CCCCCC3)c[nH]c12 are the same in inhibition: 0% for the first, 0% for the second.

Compared with CCCCC(=NCCO)C1=C(O)C(C(=O)OC)C(C)(C)CC1=O (stereo not given), Cc1sc2nc(SCC(=O)NCCO)n(C)c(=O)c2c1C is lower in inhibition: 8% for the first, 0% for the second.

Compared with COC(=O)c1ccccc1NC(=O)CSc1nc2c(c(=O)n(C)c(=O)n2C)n1C, COc1ccc(NC(=O)CSc2nc3c(c(=O)n2-c2ccc(F)cc2)SCC3)cc1 is lower in inhibition: 3% for the first, 0% for the second.

NC(=O)CSc1cn(CCNC(=O)c2cccs2)c2ccccc12 and Cc1onc(-c2ccccc2)c1C(N)=O are the same in inhibition: 0% for the first, 0% for the second.

Going from N[C@@H](Cc1ccc(O)c(I)c1)C(=O)O to CC(C)NCC(O)COc1ccc(CC(N)=O)cc1 (stereo not given), the inhibition falls from 6% to 0%.

CC(=O)Oc1ccc(C(c2ccc(OC(C)=O)cc2)c2ccccn2)cc1 and COc1ccc(S(=O)(=O)N(CC(=O)N2CCN(c3ccccc3OC)CC2)c2ccccc2)cc1 are the same in inhibition: 0% for the first, 0% for the second.

COc1ccc(-c2nc(C#N)c(N3CCN(c4ccccc4)CC3)o2)cc1 and O=c1c2c(-c3ccccc3)csc2nc2n1CCC2 are the same in inhibition: 0% for the first, 0% for the second.

Going from COC(=O)CCn1nnc(-c2cccs2)n1 to CC(=O)Nc1ccc(-c2nn[nH]n2)cc1Cl, the inhibition falls from 1% to 0%.

First: N#CC(C(=O)Nc1ccc(Cl)c(Cl)c1)=C1Nc2ccccc2N1
Second: CC(=O)Nc1cc(N2C(=O)CCC2=O)ccc1Cl
The inhibition of the first is higher: 2% for the first, 0% for the second.

First: CC1/C(=N/O)C(CN(C)C)C2CC1C2(C)C (stereo not given)
Second: CCOc1ccc(NC(=O)CN(C)S(=O)(=O)c2cccs2)cc1
The inhibition of the first is lower: 0% for the first, 13% for the second.

O=C(O)c1cc2c(s1)CCCC2 and O=C(Nc1ccc(Cl)cc1)C1CC=CCC1C(=O)OCC(F)(F)C(F)F (stereo not given) are the same in inhibition: 0% for the first, 0% for the second.
